Screening data as filed in PubChem.
Rows were chosen to be rich in hits. Some 0.96% of all compounds tested hit in one or more screens of this group.
V-ATPase pHluor – regulators of yeast V-ATPase proton transport. S. cerevisiae, pHLuorin cytosolic pH fluorescence. response, % at 10 µM. actives 0.37% (n = 350,000). AID 504577; in the data active = response mostly above about 7.3%, no sharp cut-off; inactive = mostly below about 5.4%; also: actives read high
beta cell repl – inducers of beta-cell replication in MIN6 cells; MIN6 cells proliferation, ATPlite luminescence, 48 h; cells starved in 0.2% serum; 100% = growth in 10% serum; proliferation, % at 10 µM; actives 0.29% (n = 330,000); AID 2380;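 active = compounds whose signal lies at least 3.5 SD above the mean of all wells on their plate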
Rtt109 HAT inh – inhibitors of Candida albicans Rtt109/Vps75 histone acetyltransferase; AID 540336; actives 0.16% (n = 330,000); inhibition, % at 34.9 µM; purified Rtt109/Vps75, ThioGlo CoA-SH fluorescence, 4 h; Q5AAJ8;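 active = inhibition of at least 50% in every replicate; inconclusive = best replicate reaches 50% inhibition but some replicates fall short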
Target sequence (Q5AAJ8 whole entry, looked up): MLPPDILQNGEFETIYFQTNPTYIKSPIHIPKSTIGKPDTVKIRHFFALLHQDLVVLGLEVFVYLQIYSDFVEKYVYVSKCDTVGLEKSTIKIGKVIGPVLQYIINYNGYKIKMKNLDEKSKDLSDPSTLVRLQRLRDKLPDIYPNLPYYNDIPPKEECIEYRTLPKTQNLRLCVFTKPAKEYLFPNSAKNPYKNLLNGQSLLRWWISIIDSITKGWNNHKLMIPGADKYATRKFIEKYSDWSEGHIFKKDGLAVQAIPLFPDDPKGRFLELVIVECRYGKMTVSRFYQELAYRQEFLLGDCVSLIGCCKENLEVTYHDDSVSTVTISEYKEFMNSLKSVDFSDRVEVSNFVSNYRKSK
DAGLB inhibitor – blocks human DAGLB lipase activity. HEK293T DAGLB membrane lysate, EnzChek fluorogenic substrate. AID 504411. actives 0.059% (n = 340,000). inhibition, % at 5.17 µM; in the data active = inhibition above about 34%
HDAC3 inhib – human HDAC3 inhibition; actives 0.15% (n = 320,000); inhibition, % at 8.3 µM; recombinant HDAC3, fluorogenic peptide/trypsin coupled, fluorescence; O15379; in the data active = inhibition above about 26%, passing the limit was not always enough; inconclusive = no clear call, values can overlap the other calls
V-ATPase pH SP – regulators of yeast V-ATPase proton transport. shares compounds with V-ATPase pHluor. S. cerevisiae pHLuorin cytosolic pH. response, % at 10 µM. actives 2% (n = 980). AID 602197; in the data active = response above about 24%
Each line names hits and unclear results; the compound was inactive in the other large screens (follow-up assays come after a bar, where shown).

O=c1c(C=Nc2ccc(Cl)cc2)c[nH]n1-c1cccc(Cl)n1	V-ATPase pHluor 11 | V-ATPase pH SP inactive
CC(=O)N1N=C(c2ccccc2)OC1(C)CC(=O)Nc1ccccc1 (stereo not given)	V-ATPase pHluor 8.3 | V-ATPase pH SP inactive
O=C(CN1C(=O)c2cccc3cccc(c23)C1=O)N1CCCCCC1	none
COc1ccccc1CNC(=O)c1oc2ccc(S(=O)(=O)N3CCCC3)cc2c1C	V-ATPase pHluor 7.2 | V-ATPase pH SP inactive
COC(=O)c1c(NC(=O)Cc2cccs2)sc(C)c1C	none
CCOC(=O)Nc1c2ccccc2nc2ccccc12	none (no result: HDAC3 inhib) | V-ATPase pH SP inactive
Cc1cc(NC(=O)C(C)SCC(=O)Nc2ccccc2C(C)(C)C)no1 (stereo not given)	V-ATPase pHluor 9.9 | V-ATPase pH SP inactive
Cc1cc(S(=O)(=O)N2CCCOC2CNC(=O)C(=O)NCc2cccs2)ccc1F (stereo not given)	none
O=C(CN1C(=O)NC2(CCCC2)C1=O)NCCc1ccc(F)cc1	V-ATPase pHluor 11 | V-ATPase pH SP inactive
CCN(CC)S(=O)(=O)c1ccc(N/N=C(\C)c2ccc3c(c2)OCO3)c([N+](=O)[O-])c1	none
Cc1ccc(NC(=O)CS(=O)Cc2nc(-c3ccc(C)cc3)oc2C)cc1 (stereo not given)	V-ATPase pHluor 11 | V-ATPase pH SP inactive
O=c1c2c(-c3ccccc3)csc2ncn1/N=C/c1cccc([N+](=O)[O-])c1O	V-ATPase pHluor 82 | V-ATPase pH SP inactive
CC(c1ccccc1)C(CC(=O)O)C(=O)Nc1ccc(Cl)c(Cl)c1 (stereo not given)	none
CCOC(=O)c1cccc(C(=O)OCC)n1	none | V-ATPase pH SP inactive
Cc1ccc(NC(=O)C2CCCN2S(=O)(=O)c2ccc(-c3ccc(=O)[nH]n3)s2)c(C)c1 (stereo not given)	none
COCC(C)NC(=O)c1cccc([N+](=O)[O-])c1 (stereo not given)	none
CC(=O)Nc1ccc(NC(=O)CSc2nnc(NC(=O)Cc3ccc(F)cc3)s2)cc1	V-ATPase pHluor 8.3 | V-ATPase pH SP inactive
COc1cccc(C2=NOC(C(=O)Nc3ccc(C(C)=O)cc3)C2)c1 (stereo not given)	V-ATPase pHluor 13 | V-ATPase pH SP inactive
CC1CC(C)CN(C(=O)CN2C(=O)NC3(CCCCCC3)C2=O)C1 (stereo not given)	V-ATPase pHluor 12 | V-ATPase pH SP inactive
CN(C)S(=O)(=O)c1ccc(N2CCCC2)c(C(=O)NCC(=O)Nc2ccc(F)c(F)c2)c1	none
CCOC(=O)Cc1nc2ccccc2n(CC#N)c1=O	none (no result: Rtt109 HAT inh) | V-ATPase pH SP inactive
O=C(CCl)N1CCN(C(=O)C2COc3ccccc3O2)CC1 (stereo not given)	V-ATPase pHluor 14 | V-ATPase pH SP inactive
O=C(O)CCc1ccc(-c2ccc(Br)cc2)n1-c1ccc(O)cc1	V-ATPase pHluor 12 | V-ATPase pH SP inactive
O=C1C[C@@H]2CCN3C(=O)CCC[C@@H]([C@H]23)[C@H]1Cc1ccccc1	none (no result: beta cell repl, HDAC3 inhib)
CCN(CC(=O)Nc1ccc(OC)cc1)C(=O)c1ccc(OCc2c(C)noc2C)cc1	none (no result: beta cell repl, HDAC3 inhib)
COCC1CCN(C(=O)C2CCN(c3nc(-c4ccccc4)nc4c3CCC4)CC2)C1 (stereo not given)	none
O=C(C/C(=N/O)c1ccccc1O)C(F)F	V-ATPase pHluor 26 | V-ATPase pH SP inactive
CC(Oc1cccc2cccnc12)C(=O)N/N=C/c1ccccc1 (stereo not given)	none (no result: Rtt109 HAT inh)
Cc1cccc(C(=O)Nc2ccnc(-c3ccncc3)n2)c1	V-ATPase pHluor 8.5 | V-ATPase pH SP inactive
O=C(OCc1ccccc1Cl)c1cccnc1Cl	V-ATPase pHluor 9.5 | V-ATPase pH SP inactive
CC(C)=CCN1CCN(Cc2ccc(C#CC(C)(C)O)cc2)CC1CCO (stereo not given)	none
COc1cccc(OCc2nnc(SCC(=O)OCc3ccccc3)o2)c1	none (no result: HDAC3 inhib)
CS(=O)(=O)N1Cc2ccccc2CC1C(=O)OCC(=O)NCCc1ccc(S(N)(=O)=O)cc1 (stereo not given)	V-ATPase pHluor 12 | V-ATPase pH SP inactive
O=S1(=O)C=C(Sc2nnc(-c3ccccc3)o2)c2ccccc21	V-ATPase pHluor 16.5 | V-ATPase pH SP 26.2
CCOC(=O)C1C(=O)N(O)CC1c1cccc(Oc2ccccc2)c1 (stereo not given)	V-ATPase pHluor 13 | V-ATPase pH SP inactive
Cc1cc(C)cc(NS(=O)(=O)c2ccc3oc(=O)ccc3c2)c1	V-ATPase pHluor 14 | V-ATPase pH SP inactive
NS(=O)(=O)c1ccc(CCNC(=O)c2ccco2)cc1	V-ATPase pHluor 11 | V-ATPase pH SP inactive
COc1cc(CNn2cn[nH]c2=S)ccc1OCC(=O)NC(C)(C)C	V-ATPase pHluor 8.9 | V-ATPase pH SP inactive
COc1ccc(S(=O)(=O)N2CCCN(CC(=O)Nc3cc(NC(C)=O)ccc3OC)CC2)cc1	none
CCN(CC)C(=O)CSc1nnc(-c2ccccc2)o1	none | V-ATPase pH SP inactive
COc1ccc(OC)c(CCNC(=O)c2ccc3c(=O)[nH]c4c(C(=O)NC(C)C)sc(=S)n4c3c2)c1	none
O=S(=O)(c1ccc(NC(=S)N/N=C/c2ccc(O)c(O)c2)cc1)N1CCOCC1	none
CC(Oc1cccc2cccnc12)C(=O)N/N=C/c1ccc2c(c1)OCO2 (stereo not given)	V-ATPase pHluor 7.0 | V-ATPase pH SP inactive
Oc1ccccc1N1CCN(c2nc(-c3cccs3)nc3ccccc23)CC1	none
O=C(CSc1nnc(-c2ccccc2)o1)OCc1ccccc1	none | V-ATPase pH SP inactive
CCc1cc(-c2cnnn2Cc2ccc3ccccc3c2)ccc1-c1cn(CC(C)C)nn1	V-ATPase pHluor 7.2 (no result: beta cell repl, Rtt109 HAT inh, HDAC3 inhib) | V-ATPase pH SP inactive
COc1ccc(CCCC(=O)N/N=C\c2cccs2)cc1	V-ATPase pHluor 8.6 | V-ATPase pH SP inactive
NS(=O)(=O)c1ccc(CCNC(=O)CCNC(=O)c2ccco2)cc1	none
Cc1ccc(-c2csc3ncnc(SCC(=O)c4ccc5c(c4)OCCO5)c23)cc1	none
COc1ccccc1-c1nnc(NC(C)=O)s1	none
CCOC(=O)N=Nc1c(O)n(CC(=O)OC)c2ccccc12	none | V-ATPase pH SP inactive
O=C(CNC(=O)c1ccc(Cl)cc1Cl)OCCOc1ccccc1	none
Cc1ccc(NS(=O)(=O)c2cccc(C(=O)N3CCCCCCC3)c2)cc1	V-ATPase pHluor 11 (no result: Rtt109 HAT inh) | V-ATPase pH SP inactive
CSCCC(NS(=O)(=O)c1ccccc1F)C(=O)Nc1ccncc1 (stereo not given)	none
Cc1cccc(-n2nc([N+](=O)[O-])c(=NC3CCN(Cc4ccccc4)CC3)n2O)c1	V-ATPase pHluor 13 | V-ATPase pH SP inactive
O=C(c1ccco1)c1nc2c(n1O)CCCCC2	none
Cc1cc(NC(=O)CCC(=O)N(Cc2ccco2)C(C)(C)C(=O)NC2CCCCC2)no1	none
CCc1ccc(N2C(=O)c3cc(N4CCOCC4)c([N+](=O)[O-])cc3C2=O)cc1	none (no result: V-ATPase pHluor, Rtt109 HAT inh, DAGLB inhibitor)
CCOc1ncccc1C(=O)Nc1nc(C(C)(C)C)cs1	V-ATPase pHluor 9.4 (no result: Rtt109 HAT inh) | V-ATPase pH SP inactive
Cc1cccc(NC(=O)CS(=O)(=O)c2cn(C)c3ccccc23)c1	none
c1csc(C2=NNC(=NC3CCCCC3)SC2)c1	none (no result: beta cell repl, DAGLB inhibitor)
O=C(Nc1cccc(C(F)(F)F)c1)c1cccnc1N1CCN(c2ccccc2)CC1	V-ATPase pHluor 12.3, HDAC3 inhib inconclusive | V-ATPase pH SP inactive
CCCN(C(=O)CSc1nnnn1C)C1CCS(=O)(=O)C1 (stereo not given)	none
C[N+](C)(CCOc1ccccc1)Cc1ccccc1 (tested in a mixture with another compound)	none
